# Source: the supplement of paper PMC8728848
# The entries come from a sample that favours the strongest signals as a whole.
# Assays:
# Assay in all cases: glycan array binding signal (z-score within array); higher = stronger binding
# Details in all cases: glycan notation: IUPAC condensed, linker removed
# [1] = target: Fuc(a1-2)Gal(b1-3)GalNAc(b1-3)Gal
# In short: (§1)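 From the Consortium for Functional Glycomics database, 3228 arrays were curated, keeping only those whose protein sequence was available. Binding is given as a within-array Z-score averaged across arrays sharing a protein sequence and across linkers. Negative Z-scores can be read as non-binding.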
# [2] = target: Fuc(a1-2)Gal(b1-3)GlcNAc(b1-2)Man(a1-3)[Fuc(a1-2)Gal(b1-3)GlcNAc(b1-2)Man(a1-6)]Man(b1-4)GlcNAc(b1-4)[Fuc(a1-6)]GlcNAc
# In short: as §1
# [3] = target: Fuc(a1-2)Gal(b1-4)GlcNAc(b1-3)GalNAc
# In short: as §1
# [4] = target: Fuc(a1-2)Gal(b1-4)[Fuc(a1-3)]GlcNAc(b1-3)GalNAc
# In short: as §1
# [5] = target: Fuc(a1-2)[Gal(a1-3)]Gal(b1-3)GlcNAc
# In short: as §1
# [6] = target: Fuc(a1-2)[Gal(a1-3)]Gal(b1-3)GlcNAc(b1-2)Man(a1-3)[Fuc(a1-2)[Gal(a1-3)]Gal(b1-3)GlcNAc(b1-2)Man(a1-6)]Man(b1-4)GlcNAc(b1-4)GlcNAc
# In short: as §1
# [7] = target: Fuc(a1-2)[Gal(a1-3)]Gal(b1-4)[Fuc(a1-3)]Glc
# In short: as §1
# [8] = target: Fuc(a1-2)[GalNAc(a1-3)]Gal(b1-4)GlcNAc
# In short: as §1
# Fuc(a1-4)GlcNAc = target: Fuc(a1-4)GlcNAc
# In short: as §1
# [9] = target: Gal(a1-3)Gal(b1-3)GlcNAc(b1-2)Man(a1-3)[Gal(a1-3)Gal(b1-3)GlcNAc(b1-2)Man(a1-6)]Man(b1-4)GlcNAc(b1-4)GlcNAc
# In short: as §1
# [10] = target: Gal(a1-3)Gal(b1-3)[Fuc(a1-4)]GlcNAc(b1-2)Man(a1-3)[Gal(a1-3)Gal(b1-3)[Fuc(a1-4)]GlcNAc(b1-2)Man(a1-6)]Man(b1-4)GlcNAc(b1-4)GlcNAc
# In short: as §1
# Gal(a1-4)GlcNAc = target: Gal(a1-4)GlcNAc
# In short: as §1
# Gal(a1-6)Glc = target: Gal(a1-6)Glc
# In short: as §1
# Gal(b1-3)Gal(b1-4)GlcNAc = target: Gal(b1-3)Gal(b1-4)GlcNAc
# In short: as §1
# [11] = target: Gal(b1-3)[Fuc(a1-4)]GlcNAc(b1-2)Man(a1-3)[Gal(b1-3)[Fuc(a1-4)]GlcNAc(b1-2)Man(a1-6)]Man(b1-4)GlcNAc(b1-4)GlcNAc
# In short: as §1
# [12] = target: Gal(b1-3)[Fuc(a1-4)]GlcNAc(b1-3)Gal(b1-3)[Fuc(a1-4)]GlcNAc
# In short: as §1
# [13] = target: Gal(b1-3)[GlcNAc(b1-6)]GalNAc
# In short: as §1
# [14] = target: Gal(b1-4)GlcNAc(b1-3)Gal(b1-4)[Fuc(a1-3)GlcNAc(b1-6)]Gal(b1-4)Glc
# In short: as §1
# Gal3S(b1-4)Glc = target: Gal3S(b1-4)Glc
# In short: as §1
# Gal6S(b1-4)GlcNAc6S = target: Gal6S(b1-4)GlcNAc6S
# In short: as §1
# GalNAc(b1-3)GalNAc = target: GalNAc(b1-3)GalNAc
# In short: as §1
# [15] = target: GalNAc(b1-4)GlcNAc(b1-2)Man(a1-3)[GalNAc(b1-4)GlcNAc(b1-2)Man(a1-6)]Man(b1-4)GlcNAc(b1-4)GlcNAc
# In short: as §1
# [16] = target: GlcNAc(a1-4)Gal(b1-4)GlcNAc(b1-3)Gal(b1-4)GlcNAc
# In short: as §1
# [17] = target: GlcNAc(a1-4)Gal(b1-4)GlcNAc(b1-3)Gal(b1-4)[Fuc(a1-3)]GlcNAc(b1-3)Gal(b1-4)[Fuc(a1-3)]GlcNAc
# In short: as §1
# [18] = target: GlcNAc(b1-2)Man(a1-3)[GlcNAc(b1-2)Man(a1-6)]Man(b1-4)GlcNAc(b1-4)[Fuc(a1-6)]GlcNAc
# In short: as §1
# [19] = target: GlcNAc(b1-2)[GlcNAc(b1-4)]Man(a1-3)[GlcNAc(b1-4)][GlcNAc(b1-2)[GlcNAc(b1-6)]Man(a1-6)]Man(b1-4)GlcNAc(b1-4)GlcNAc
# In short: as §1
# GlcNAc(b1-4)GlcNAc = target: GlcNAc(b1-4)GlcNAc
# In short: as §1
# [20] = target: Man(a1-2)Man(a1-2)Man(a1-3)Man
# In short: as §1
# [21] = target: Man(a1-2)Man(a1-3)[Man(a1-2)Man(a1-6)]Man
# In short: as §1
# [22] = target: Man(a1-2)Man(a1-6)[Man(a1-3)]Man(a1-6)[Man(a1-2)Man(a1-2)Man(a1-3)]Man(b1-4)GlcNAc(b1-4)GlcNAc
# In short: as §1
# [23] = target: Neu5Ac(a2-3)Gal(b1-3)GalNAc6S
# In short: as §1
# [24] = target: Neu5Ac(a2-3)Gal(b1-4)GlcNAc6S
# In short: as §1
# [25] = target: Neu5Ac(a2-3)Gal(b1-4)[Fuc(a1-3)]GlcNAc(b1-3)Gal(b1-4)GlcNAc
# In short: as §1
# [26] = target: Neu5Ac(a2-3)Gal(b1-4)[Fuc(a1-3)]GlcNAc(b1-3)GalNAc
# In short: as §1
# [27] = target: Neu5Ac(a2-6)Gal(b1-4)GlcNAc(b1-3)Gal(b1-4)GlcNAc(b1-3)Gal(b1-4)GlcNAc
# In short: as §1
# [28] = target: Neu5Ac(a2-6)Gal(b1-4)GlcNAc(b1-3)Gal(b1-4)[Fuc(a1-3)]GlcNAc(b1-3)Gal(b1-4)[Fuc(a1-3)]GlcNAc
# In short: as §1
# [29] = target: Neu5Ac(a2-6)Gal(b1-4)GlcNAc6S
# In short: as §1
# [30] = target: Neu5Gc(b2-6)Gal(b1-4)GlcNAc
# In short: as §1
binder,measurement,setting,value
"Flo11 (Saccharomyces cerevisiae), P08640 (protein) MQRPFLLAYLVLSLLFNSALGFPTALVPRGSSEGTSCNSIVNGCPNLDFNWHMDQQNIMQYTLDVTSVSWVQDNTYQITIHVKGKENIDLKYLWSLKIIGVTGPKGTVQLYGYNENTYLIDNPTDFTATFEVYATQDVNSCQVWMPNFQIQFEYLQGSAAQYASSWQWGTTSFDLSTGCNNYDNQGHSQTDFPGFYWNIDCDNNCGGTKSSTTTSSTSESSTTTSSTSESSTTTSSTSESSTTTSSTSESSTSSSTTAPATPTTTSCTKEKPTPPTTTSCTKEKPTPPHHDTTPCTKKKTTTSKTCTKKTTTPVPTPSSSTTESSSAPVPTPSSSTTESSSAPVTSSTTESSSAPVPTPSSSTTESSSAPVTSSTTESSSAPVTSSTTESSSAPVPTPSSSTTESSSAPVTSSTTESSSAPVTSSTTESSSAPVTSSTTESSSAPVTSSTTESSSAPVPTPSSSTTESSSAPVTSSTTESSSAPVPTPSSSTTESSSAPVTSSTTESSSAPVPTPSSSTTESSSAPAPTPSSSTTESSSAPVTSSTTESSSAPVPTPSSSTTESSSTPVTSSTTESSSAPVPTPSSSTTESSSAPVPTPSSSTTESSSAPAPTPSSSTTESSSAPVTSSTTESSSAPVPTPSSSTTESSSAPVPTPSSSTTESSSAPVPTPSSSTTESSSAPVTSSTTESSSAPVTSSTTESSSAPVPTPSSSTTESSSAPVPTPSSSTTESSSAPVPTPSSSTTESSSAPVTSSTTESSSAPVPTPSSSTTESSSAPVPTPSSSTTESSSAPVPTPSSSTTESSVAPVPTPSSSSNITSSAPSSTPFSSSTESSSVPVPTPSSSTTESSSAPVSSSTTESSVAPVPTPSSSSNITSSAPSSIPFSSTTESFSTGTTVTPSSSKYPGSQTETSVSSTTETTIVPTKTTTSVTTPSTTTITTTVCSTGTNSAGETTSGCSPKTVTTTVPTTTTTSVTTSSTTTITTTVCSTGTNSAGETTSGCSPKTITTTVPCSTSPSETASESTTTSPTTPVTTVVSTTVVTTEYSTSTKPGGEITTTFVTKNIPTTYLTTIAPTPSVTTVTNFTPTTITTTVCSTGTNSAGETTSGCSPKTVTTTVPCSTGTGEYTTEATTLVTTAVTTTVVTTESSTGTNSAGKTTTGYTTKSVPTTYVTTLAPSAPVTPATNAVPTTITTTECSAATNAAGETTSVCSAKTIVSSASAGENTAPSATTPVTTAIPTTVITTESSVGTNSAGETTTGYTTKSIPTTYITTLIPGSNGAKNYETVATATNPISIKTTSQLATTASASSVAPVVTSPSLTGPLQSASGSAVATYSVPSISSTYQGAANIKVLGNFMWLLLALPVVF",glycan array binding signal (z-score),[1],4.03
same,glycan array binding signal (z-score),[2],0.319
same,glycan array binding signal (z-score),[3],1.35
same,glycan array binding signal (z-score),[4],5.39
same,glycan array binding signal (z-score),[5],-0.315
same,glycan array binding signal (z-score),[6],-0.389
same,glycan array binding signal (z-score),[7],-0.826
same,glycan array binding signal (z-score),[8],-0.692
same,glycan array binding signal (z-score),Fuc(a1-4)GlcNAc,0.442
same,glycan array binding signal (z-score),[9],0.723
same,glycan array binding signal (z-score),[10],0.122
same,glycan array binding signal (z-score),Gal(a1-4)GlcNAc,-0.72
same,glycan array binding signal (z-score),Gal(a1-6)Glc,-0.453
same,glycan array binding signal (z-score),Gal(b1-3)Gal(b1-4)GlcNAc,0.164
same,glycan array binding signal (z-score),[11],-0.241
same,glycan array binding signal (z-score),[12],-0.512
same,glycan array binding signal (z-score),[13],-1.34
same,glycan array binding signal (z-score),[14],-1.05
same,glycan array binding signal (z-score),Gal3S(b1-4)Glc,0.09
same,glycan array binding signal (z-score),Gal6S(b1-4)GlcNAc6S,0.193
same,glycan array binding signal (z-score),GalNAc(b1-3)GalNAc,-0.184
same,glycan array binding signal (z-score),[15],0.79
same,glycan array binding signal (z-score),[16],6.8
same,glycan array binding signal (z-score),[17],3.01
same,glycan array binding signal (z-score),[18],3.49
same,glycan array binding signal (z-score),[19],0.283
same,glycan array binding signal (z-score),GlcNAc(b1-4)GlcNAc,-0.781
same,glycan array binding signal (z-score),[20],7.09
same,glycan array binding signal (z-score),[21],-0.669
same,glycan array binding signal (z-score),[22],-1.08
same,glycan array binding signal (z-score),[23],-0.833
same,glycan array binding signal (z-score),[24],0.179
same,glycan array binding signal (z-score),[25],2.91
same,glycan array binding signal (z-score),[26],3.06
same,glycan array binding signal (z-score),[27],-0.252
same,glycan array binding signal (z-score),[28],0.359
same,glycan array binding signal (z-score),[29],-0.192
same,glycan array binding signal (z-score),[30],0.414
